# Results taken from PubChem BioAssay (NCATS).
# Inconclusive results are not listed. Values without a mark were called inactive. Calls of active or inactive are those of the source. Calls follow the shape of the dose curve; as a rule, active = well fitted inhibition curve with a large enough effect; inconclusive = small, poorly fitted or top-dose-only effect; inactive = no such curve, though single readings can be large or run the other way.
# Molecular target: Cytochrome P450 1A2 (Homo sapiens) (UniProt P05177)
# Assay: qHTS for inhibitors of CYPIA2 against the NCATS DSHEA and TCM libraries (AID 1919976);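 as to activity change, negative = inhibition: light from luciferin formed by CYP1A2 from a pro-luciferin substrate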
# Settings: recombinant CYP1A2 enzyme activity, luminescence; series mostly up to 20.3 µM; activity change, negative = inhibition: at the top concentration
# In short: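 Enzyme and pro-luciferin substrate, or substrate alone as no-enzyme background, are pre-incubated with test samples for 15 min at room temperature. NADPH regeneration system (1x final) initiates a 30-45 min dark reaction; luciferase detection reagent follows before luminescence reading.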
# % is scaled to controls: 0 for no effect and ±100 for the full control effect; potency is read from the fitted curve at half-maximal effect.
# Chain of Cytochrome P450 1A2 (Homo sapiens) (P05177 whole entry, looked up): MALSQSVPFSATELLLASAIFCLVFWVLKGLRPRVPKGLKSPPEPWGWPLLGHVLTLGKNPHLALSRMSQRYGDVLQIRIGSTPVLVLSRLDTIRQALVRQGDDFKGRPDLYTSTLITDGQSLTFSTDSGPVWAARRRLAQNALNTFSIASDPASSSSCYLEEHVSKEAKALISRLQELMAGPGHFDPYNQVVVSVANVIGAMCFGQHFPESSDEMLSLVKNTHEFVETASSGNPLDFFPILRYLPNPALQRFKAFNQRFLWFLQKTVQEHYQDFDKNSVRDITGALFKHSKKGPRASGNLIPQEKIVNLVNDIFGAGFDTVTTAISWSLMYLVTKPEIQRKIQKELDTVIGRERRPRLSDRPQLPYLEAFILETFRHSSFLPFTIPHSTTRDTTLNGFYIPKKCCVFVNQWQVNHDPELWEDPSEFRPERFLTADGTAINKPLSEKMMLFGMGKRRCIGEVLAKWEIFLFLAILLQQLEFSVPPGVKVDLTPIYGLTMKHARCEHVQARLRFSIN
SMILES,"activity change, negative = inhibition",Potency
OC[C@H]1O[C@@H](OC[C@H]2O[C@@H](OC/C=C/c3ccccc3)[C@H](O)[C@@H](O)[C@@H]2O)[C@@H](O)[C@@H]1O,-9.88%,–
C[C@@]12CC[C@@H]3[C@@](CC[C@H]4[C@@]3(C)CCC[C@@]4(C)C(=O)O)(CC1=O)C2,7.71% [at 37 µM],–
CC1CC[C@]2(C(=O)O)CC[C@]3(C(=O)O)C(=CCC4[C@@]5(C)CC[C@H](OC6OC(C)C(O)C(OC7OC(CO)C(O)C(O)C7O)C6O)C(C)(C)C5CC[C@]43C)C2C1C (stereo not given in full),13.8%,–
CC(C)=CCC[C@](C)(O)[C@H]1CC[C@]2(C)[C@@H]1[C@H](O)CC1[C@@]3(C)CC[C@H](O)C(C)(C)[C@@H]3[C@@H](O[C@@H]3O[C@H](CO)[C@@H](O)[C@H](O)[C@H]3O[C@@H]3O[C@H](CO)[C@@H](O)[C@H](O)[C@H]3O)C[C@]12C (stereo not given in full),12.4%,–
CC(C)=CCC(O)/C(C)=C/CO[C@@H]1O[C@H](CO)[C@@H](O)[C@H](O)[C@H]1O (stereo not given in full),–,3.55 µM (active)
